# “And” between values parts separate entries of the source, which are not always exact repeats. Equal values may be shown once. Inconclusive results are not listed. Where a structure was tested more than once in an assay, its records may differ in their call. Unmarked numbers belong to inactive results. The source made the active and inactive calls. Unless noted, calls follow the shape of the dose curve; as a rule, active = well fitted curve in the direction sought with a large enough effect; inconclusive = small, poorly fitted or top-dose-only effect, or another doubt; inactive = no such curve, though single readings can be large; an effect the other way counts as inactive or inconclusive.
# What was measured:
# [1] = target: Cellular tumor antigen p53 (Homo sapiens) (UniProt P04637); assay: Primary qHTS for small molecule compounds that upregulate eGFP-tagged delta133p53alpha (in N-terminal) cells. (AID 2060322); conditions: NCI-H358 eGFP-delta133p53alpha fluorescence, 24 h; activation: active compounds read high; also: nearly all actives have a fitted effect of over 75% in size; also: potency is read from the fitted curve at half-maximal effect;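 as to activation: series mostly up to about 56 µM; 0% = DMSO vehicle and 100% = reference activator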
# Outline: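 NCI-H358 cells pre-induced 24 h with 10 ng/ml doxycycline to express N-terminal eGFP-delta133p53alpha, then dosed 24 h at 37C without doxycycline; fixed, Hoechst-stained, GFP intensity by laser scanning cytometry, normalized to DMSO (0%) and 57.5 uM 5-azacytidine (100%).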
# [2] = target: Cellular tumor antigen p53 (Homo sapiens) (UniProt P04637); assay: Primary qHTS for small molecule compounds that upregulate eGFP-tagged delta133p53alpha (in C-terminal) cells. (AID 2060324); also: potency is read from the fitted curve at half-maximal effect
# Outline: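 NCI-H358 cells pre-induced 24 h with 100 ng/ml doxycycline to express delta133p53alpha-eGFP, then dosed in doxycycline-free medium for 24 h at 37C. Fixed, Hoechst-stained; GFP intensity by laser scanning cytometry, normalized to DMSO wells.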
# [3] = target: Aldehyde dehydrogenase, mitochondrial (Homo sapiens) (UniProt P05091); assay: qHTS for Inhibitors of the Aldehyde Dehydrogenase Family (ALDH2) Validation screens (AID 2061302; active = well fitted inhibition curve with a large enough effect; title and protocol of this record describe different tests;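 also: plate controls were DMSO vehicle for no effect and maximal DPI positive control response for full effect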)
# [4] = BET inhibitor-based combinations targeting novel dependencies in MECOM-rearranged (r) AML: SET-2 cell line (AID 2202231); conditions: SET-2 AML cells viability, CellTiter-Glo luminescence, 48 h; viability: active compounds read low, concentration not given here; also: nearly all actives have a fitted effect of over 35% in size; also: potency is read from the fitted curve at half-maximal effect;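 as to viability: plate controls were DMSO treated cells for no effect and wells without cells for full effect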
# Outline: (§1)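 500 cells/well; 11-pt dose curve; 48 h, standard incubator; CellTiter-Glo luminescence after 15 min RT; DMSO/empty-well normalization; AUC plus Z-AUC (mean-centered within each line).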
# [5] = BET inhibitor-based combinations targeting novel dependencies in MECOM-rearranged (r) AML: OCI-AML3 cell line (AID 2202232); conditions: Potency: OCI-AML3 viability; also: nearly all actives have a fitted effect of over 35% in size; also: potency is read from the fitted curve at half-maximal effect
# Outline: as §1
# [6] = BET inhibitor-based combinations targeting novel dependencies in MECOM-rearranged (r) AML: MV-4-11 cell line (AID 2202233); also: nearly all actives have a fitted effect of over 45% in size; also: potency is read from the fitted curve at half-maximal effect
# Outline: (§2)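 Cells were plated at 500 per well and exposed to each drug across an 11-point dose range for 48 hr at standard incubator conditions. Viability was read by CellTiter-Glo luminescence, and activity was expressed as AUC and per-cell-line Z-transformed AUC.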
# [7] = BET inhibitor-based combinations targeting novel dependencies in MECOM-rearranged (r) AML: HNT-34 cell line (AID 2202234); also: nearly all actives have a fitted effect of over 35% in size; also: potency is read from the fitted curve at half-maximal effect
# Outline: as §2
# [8] = BET inhibitor-based combinations targeting novel dependencies in MECOM-rearranged (r) AML: UCSD-AML1 cell line (AID 2202235); also: nearly all actives have a fitted effect of over 40% in size; also: potency is read from the fitted curve at half-maximal effect
# Outline: as §2
# [9] = BET inhibitor-based combinations targeting novel dependencies in MECOM-rearranged (r) AML: AML-191 cell line (AID 2202236; also: nearly all actives have a fitted effect of over 35% in size; also: potency is read from the fitted curve at half-maximal effect)
# Outline: as §1
# [10] = BET inhibitor-based combinations targeting novel dependencies in MECOM-rearranged (r) AML: AML-194 cell line (AID 2202237; also: nearly all actives have a fitted effect of over 40% in size; also: potency is read from the fitted curve at half-maximal effect)
# Outline: as §1
# [11] = target: Aldehyde dehydrogenase, mitochondrial (Homo sapiens) (UniProt P05091); assay: qHTS for Inhibitors of the Aldehyde Dehydrogenase Family (ALDH2) Confirmatory screens (AID 2061303; active = well fitted inhibition curve with a large enough effect; title and protocol of this record describe different tests; also: % is scaled to controls: 0 for no effect and ±100 for the full control effect; nearly all actives have a fitted effect of over 45% in size)
# [12] = qHTS for Inhibitors of the Aldehyde Dehydrogenase Family (ALDH1A2, ALDH1A3, ALDH2, ALDH3A1) (AID 2061307); also: % is scaled to controls: 0 for no effect and ±100 for the full control effect; nearly all actives have a fitted effect of over 50% in size
# Chain of Cellular tumor antigen p53 (Homo sapiens) (P04637 whole entry, looked up): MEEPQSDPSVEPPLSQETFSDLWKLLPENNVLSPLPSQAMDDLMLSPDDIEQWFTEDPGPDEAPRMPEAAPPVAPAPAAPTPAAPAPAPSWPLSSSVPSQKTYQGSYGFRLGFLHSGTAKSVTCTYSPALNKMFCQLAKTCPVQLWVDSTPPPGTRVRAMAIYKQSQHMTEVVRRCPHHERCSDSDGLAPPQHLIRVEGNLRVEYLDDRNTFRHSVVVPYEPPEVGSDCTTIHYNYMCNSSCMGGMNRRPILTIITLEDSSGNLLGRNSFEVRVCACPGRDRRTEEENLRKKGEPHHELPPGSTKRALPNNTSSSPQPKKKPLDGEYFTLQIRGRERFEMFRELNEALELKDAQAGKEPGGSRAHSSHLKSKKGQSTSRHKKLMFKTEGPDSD
smiles,measurement,setting,value
C[C@H](NC(=O)/C(C#N)=C/c1ccc(O)c(O)c1)c1ccccc1,activation,[1],-11.2%
same,Potency,[2],inactive
COc1ccc(-c2cc3ncc(C)n3c(Nc3ncccc3C(N)=O)n2)cc1OC,activation,[1],2.48%
same,Potency,[2],10.7 µM (active)
NC1(C(=O)O)CC1,activation,[1],-6.03%
same,Potency,[2],inactive
C#CCN(C)Cc1ccccc1,activation,[1],2.82% and -8.29%
same,Potency,[2],inactive
same,Potency,[3],inactive
Cc1cc2c(C(C)C)c(O)c(O)c(C=O)c2c(O)c1-c1c(C)cc2c(C(C)C)c(O)c(O)c(C=O)c2c1O,Potency,[1],24.6 µM (active)
same,activation,[1],-36.4%
same,Potency,[4],9.34 µM (active)
same,Potency,[5],9.34 µM (active)
same,Potency,[6],9.34 µM (active)
same,Potency,[7],9.34 µM (active)
same,Potency,[8],9.34 µM (active)
same,Potency,[9],9.34 µM (active)
same,Potency,[10],13.2 µM (active)
O=C(/C=C/c1ccc(O)c(O)c1)OCCc1ccccc1,activation,[1],-0.816%
same,Potency,[2],inactive
NC1(C(=O)O)CCc2cc(C(=O)O)ccc21 (configuration not stated),activation,[1],7.39%
same,Potency,[2],inactive
Cn1cc(C(F)(F)F)nc1-c1ccc(OCC(O)CNCCOc2ccc(O)c(C(N)=O)c2)cc1 (configuration not stated),activation,[1],-30.5%
same,Potency,[2],inactive
CN1CCc2ccccc2Cc2[nH]c3ccccc3c2CC1,activation,[1],-5.31%
same,Potency,[2],26.9 µM (active)
same,Potency,[3],inactive
C=CC1(C)CC(=O)C2(O)C(C)(O1)C(OC(C)=O)C(O)C1C(C)(C)CCC(O)C12C (configuration not stated),activation,[1],-19.1%
same,Potency,[2],inactive
OCc1cc(C(O)CNCCCCCCOCCCCc2ccccc2)ccc1O (configuration not stated),activation,[1],13.4% and 3.4%
same,Potency,[2],inactive
CC(=O)N(O)CCCCCNC(=O)CCC(=O)N(O)CCCCCNC(=O)CCC(=O)N(O)CCCCCN,Potency,[1],1.36 µM (active)
same,activation,[1],41.2%
same,Potency,[4],20.9 µM (active)
same,Potency,[5],11.8 µM (active)
same,Potency,[6],11.8 µM (active)
same,Potency,[7],9.34 µM (active)
same,Potency,[9],8.33 µM (active)
same,Potency,[10],9.34 µM (active)
CC1=C(CC(=O)O)c2cc(F)ccc2/C1=C\c1ccc(S(C)=O)cc1 (configuration not stated),activation,[1],19.2% and 25%
same,Potency,[2],inactive
NC(Cc1ccc(Cl)cc1)C(=O)O (configuration not stated),activation,[1],-15.1% and -12.2%
same,Potency,[2],inactive
same,Potency,[3],inactive
Cc1coc2c1C(=O)C(=O)c1c-2ccc2c1CCCC2(C)C,Potency,[1],8.49 µM (active)
same,activation,[1],36.5%
same,viability,[4],97.6%
same,Potency,[7],18.6 µM (active)
same,Potency,[8],inactive
same,Potency,[9],inactive
same,Potency,[10],inactive
O=c1oc(Cl)c(Cl)c2ccccc12,activation,[1],3%
same,Potency,[2],inactive
N#Cc1cc([N+](=O)[O-])c2sc(C(N)=O)[n+]([O-])c2c1,activation,[1],-56.4%
same,Potency,[2],inactive
COc1ncnc(NS(=O)(=O)c2ccc(N)cc2)c1OC,Potency,[1],27.3 µM (active)
same,activation,[1],26.8%
same,Potency,[5],inactive
same,Potency,[6],inactive
same,Potency,[7],inactive
same,Potency,[8],inactive
same,Potency,[9],inactive
same,Potency,[10],inactive
CCCOc1ccc(C(=O)OCCN(CC)CC)cc1N,Potency,[1],24.3 µM (active)
same,activation,[1],9.6%
same,viability,[4],101%
same,Potency,[5],inactive
same,Potency,[7],inactive
same,Potency,[8],inactive
same,Potency,[9],inactive
same,Potency,[10],inactive
O=C(O)C1=CC(=C(c2ccc(O)c(C(=O)O)c2)c2ccc(O)c(C(=O)O)c2)C=CC1=O,activation,[1],-71.6%
same,Potency,[2],inactive
Oc1ccc(/C=C/c2ccc(/C=C/c3ccc(O)cc3)c(Br)c2)cc1,Potency,[1],3.38 µM (active)
same,Potency,[2],inactive
COc1ccc(Br)cc1S(=O)(=O)NC(=O)/C=C/c1ccccc1Cc1ccc2ccccc2c1,activation,[1],-15.8%
same,Potency,[2],inactive
Cc1c(-c2ccc(O)cc2)n(Cc2ccc(OCCN3CCCCCC3)cc2)c2ccc(O)cc12,Potency,[1],38.9 µM (active)
same,activation,[1],-20.9%
same,Potency,[4],23.5 µM (active)
same,Potency,[5],16.6 µM (active)
same,Potency,[6],16.6 µM (active)
same,Potency,[8],inactive
same,Potency,[10],26.3 µM (active)
Nc1nc2c(cnn2CCc2ccccc2)c2nc(-c3ccco3)nn12,activation,[1],-28.5%
same,Potency,[2],inactive
same,Potency,[3],inactive
CCCOc1ccc2nc(NC(=O)OC)[nH]c2c1,Potency,[1],0.0685 µM (active)
same,activation,[1],62.8%
same,Potency,[4],0.525 µM (active)
same,Potency,[5],0.332 µM (active)
same,Potency,[6],0.372 µM (active)
same,Potency,[7],0.235 µM (active)
same,Potency,[8],0.263 µM (active)
same,Potency,[9],0.263 µM (active)
Oc1cc2c(cc1O)CN(C(=S)NCCc1ccc(Cl)cc1)CCC2,activation,[1],-14.7%
same,Potency,[2],inactive
same,Potency,[3],inactive
C=CCn1c(=O)c2c(nc(-c3ccc(S(=O)(=O)O)cc3)n2C)n(C)c1=O,activation,[1],-9.98%
same,Potency,[2],inactive
same,Potency,[3],inactive
CCOC(=O)c1cnc2c(cnn2CC)c1NN=C(C)C,activation,[1],11.7% and -44.5%
same,Potency,[2],inactive
same,Potency,[3],inactive
same,Potency,[11],inactive
same,Potency,[12],inactive
C#CCN(C)CCCOc1ccc(Cl)cc1Cl,activation,[1],-2.51% and -6.18%
same,Potency,[2],inactive
same,Potency,[3],inactive
NCCC1CCCC(CCN)N1 (configuration not stated),activation,[1],10.3%
same,Potency,[2],inactive
same,Potency,[3],inactive

# Source: PubChem BioAssay (NCATS)
